An excerpt weighted towards active compounds, which were near 1.4% of everything screened.
LDHA block = inhibitors of human lactate dehydrogenase A; P00338; purified LDHA, NADH/diaphorase-resazurin fluorescence; stronger effect = lower value; activity change, % (values are at about 110 or 230 µM); 480,000 tested, 0.15% active; in the data active = activity change below about -30%; inconclusive = mostly about -25% to -30%;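 note: plate controls were DMSO wells for no effect and wells without enzyme for full effect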
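Resorufin fluorescence (ex540/em590), read at 0 and 20 min after diaphorase/resazurin addition, reports the NADH left after a 5 min room-temperature reaction of 2 nM human LDH5 with 0.06 mM NADH and 0.2 mM pyruvate.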
TrxR1 substrate = rat thioredoxin reductase 1 substrate activity | O89049 | purified TrxR1 substrate turnover, NADPH consumption readout | Potency, µM (highest dose often 114 µM), for the others: at the highest dose activity change, negative = substrate turnover | 390,000 tested, 0.01% active; note: potency is the fitted concentration of half-maximal effect; nearly all actives have a fitted effect of over 50% in size
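Rat TrxR1, dispensed at 90 nM, was prereduced with 400 uM NADPH (final) for 5 min at ~22 deg C, then incubated with compound 15 min before 400 uM selenite. A first-read NADPH fluorescence drop versus no-compound background flagged substrates.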
PKM2 act = activators of human pyruvate kinase M2 | P14618 | Potency, µM (series often up to 57.5 µM), inactives show at the top dose activation, actives largely listed as activators | purified PKM2, Kinase-Glo ATP luminescence, activation; response scale: 0% is enzyme alone, no compound | 260,000 tested, 0.34% active; note: potency is the fitted concentration of half-maximal effect; nearly all actives have a fitted effect of over 55% in size
Target sequence (P14618 whole entry, looked up): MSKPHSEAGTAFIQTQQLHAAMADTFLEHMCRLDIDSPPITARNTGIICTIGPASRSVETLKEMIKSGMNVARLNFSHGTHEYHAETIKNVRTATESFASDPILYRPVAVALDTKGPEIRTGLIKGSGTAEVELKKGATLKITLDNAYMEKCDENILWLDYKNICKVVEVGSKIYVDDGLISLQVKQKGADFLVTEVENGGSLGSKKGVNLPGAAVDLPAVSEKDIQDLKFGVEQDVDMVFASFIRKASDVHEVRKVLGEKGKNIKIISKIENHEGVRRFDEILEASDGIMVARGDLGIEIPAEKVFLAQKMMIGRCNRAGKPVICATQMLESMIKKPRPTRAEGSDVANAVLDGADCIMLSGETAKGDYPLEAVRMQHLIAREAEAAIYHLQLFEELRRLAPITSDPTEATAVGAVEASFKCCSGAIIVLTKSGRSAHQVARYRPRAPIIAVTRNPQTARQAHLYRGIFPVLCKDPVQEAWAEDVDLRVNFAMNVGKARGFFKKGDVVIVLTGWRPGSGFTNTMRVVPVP
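Kinase-Glo luminescence reports ATP generated from ADP (0.1 mM) and PEP (0.5 mM) by purified hPK-M2 after 1 h at room temperature, pH 7.2 imidazole buffer; intermediate enzyme activity allows detecting inhibitors and activators.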
GLS inh = blocks human kidney-isoform glutaminase activity | O94925 | GLS enzymatic activity, qHTS titration | Potency, µM (titrated, usually from 45.5 µM), for inactives: at the highest dose activity change, negative = inhibition, usual class: inhibitors | 410,000 tested, 0.21% active; note: potency is the fitted concentration of half-maximal effect
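Enzyme dispensed in phosphate buffer (45 mM, pH 8.2, 0.02% Tween-20), compounds pinned in, then 1 mM L-glutamine solution and the glutamate oxidase–HRP–Amplex Red mix added; fluorescence read immediately and again after 30 min at room temperature.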
rTrxR1 inhibitor = rat TrxR1 inhibition; 390,000 tested, 1% active; Potency, µM (series often up to 114 µM), without a hit: at the highest dose activity change, negative = inhibition, actives largely listed as inhibitors; O89049; recombinant rTrxR1, NADPH fluorescence consumption, selenite substrate; note: potency is the fitted concentration of half-maximal effect; nearly all actives have a fitted effect of over 65% in size
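Rat TrxR1 (90 nM in the dispensed reagent) was pre-reduced with 400 uM NADPH for 5 min at room temperature, then incubated with compound for 15 min. After 400 uM selenite was added, NADPH fluorescence (Ex 340/Em 450 nm) was followed for 8 min.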
mIDH1 inhibitor = human IDH1 R132H inhibition; Potency, µM (titrated, usually from 76.6 µM), for the others: top-dose activity change, negative = inhibition, hits mostly inhibitors; AID 602179; IDH1-R132H enzyme, NADPH consumption, diaphorase/resazurin fluorescence; O75874; 390,000 tested, 0.093% active; note: potency is the fitted concentration of half-maximal effect; nearly all actives have a fitted effect of over 65% in size
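IDH1-R132H (0.5 ug/mL) preincubated 30 min with compound, then NADPH (0.016 mM) and alpha-KG (2 mM) added; 80 min at RT, pH 7.5. Remaining NADPH coupled via diaphorase/resazurin to fluorescence (540/590 nm); concentration-response curves normalized to no-enzyme control.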
Numbers without * were called inactive; ? = inconclusive; . = no result shown; [ ] = another dose, or the depositor's remark. Unless noted, calls come from the whole dose curve; as a rule, active = well fitted curve in the direction sought with a large enough effect; inconclusive = small, poorly fitted or top-dose-only effect, or another doubt; inactive = no such curve, though single readings can be large; an effect the other way counts as inactive or inconclusive. Unless noted, % is set by controls: 0 for no effect and ±100 for the full control effect.

SMILES | LDHA block | TrxR1 substrate | PKM2 act | GLS inh | rTrxR1 inhibitor | mIDH1 inhibitor
CCOC(=O)COC(=O)CNC(=O)c1ccc(C)c(C)c1 | -5 | . | . | . | . | .
Cc1cc(C)c(S(=O)(=O)c2ccccc2)c(OC(=O)c2c(F)cccc2F)n1 | -50* | 6%[57.1 µM] | 9% | ? | 2%[57.1 µM] | 25%
COc1ccc(C(C#N)N2CCC(c3ccccc3)=N2)cc1OC (stereo not given) | 2 | 3%[57.1 µM] | -4% | 1% | 3.2µM* | 5%
COc1cccc(CNC(=O)CCC2CCCN(C(=O)c3cc(C)on3)C2)c1 (stereo not given) | 0 | -7% | 6% | -3% | -2% | -5%
COC(=O)c1ccc(CNCc2ccccc2)o1 | -7 | . | . | . | . | .
COc1ccc2c(c1OC)C(=O)OC2Nc1nc(-c2ccc(C)cc2)cs1 (stereo not given) | 4 | . | . | . | . | .
COc1ccc(C[C@@H]2OC3(C=CC(=O)C=C3)O[C@H]2Cc2ccc(OC)cc2)cc1 | -10 | -1% | . | -2% | 0.56µM* | -3%
Cc1ccc2cccc(NC(=O)C(C)(C)Oc3ccc(Cl)cc3)c2n1 | 7 | . | . | . | . | .
COc1ccc(C(c2c(C)[nH]n(C(N)=S)c2=O)C(C#N)C#N)cc1 (stereo not given) | 0 | -26%[11.4 µM] | 8% | 9% | ? | -1%
COc1cccc(-c2nc(CS(=O)CC(=O)NCCc3ccccc3)c(C)o2)c1 (stereo not given) | 3 | -7% | . | 5% | 28µM* | 2%
COC(CN(C(=O)CCl)C(C(=O)NC1CCCCC1)c1ccccc1C)OC (stereo not given) | -2 | 2% | -1% | -7% | 40µM* | 0%
Cc1ccc(NC(=O)NCc2nc(-c3cccc(Cl)c3)oc2C)cc1 | -6 | . | . | . | . | .
CC(=O)n1cc(N(C(=O)CCl)c2ccc(C)cc2)c2ccccc21 | -1 | -3% | 6% | -14% | 2µM* | 6%
CCOc1ccc2[nH]cc(S(=O)(=O)c3ccc(Cl)cc3)c(=O)c2c1 | -44* | -12% | 15% | -1% | -8% | -18%
O=C(O)c1cccc(-n2cccc2/C=C\[N+](=O)[O-])c1 | 7 | -4%[57.1 µM] | 2% | 103% | ? | 1%
COc1cccc(-c2nc(-c3ccccc3)c(-c3ccccc3)[nH]2)c1OCC(=O)O | -10 | 137% | -7% | -5% | 22% | -8%
C/C(=C\c1ccc(C)o1)C(=O)c1c(C)cc(C)[nH]c1=O | -3 | -9% | 10µM* | -12% | 50µM* | 8%
COCCCN(C(=O)c1cc2c(s1)CCC2)c1c(N)n(Cc2ccccc2)c(=O)[nH]c1=O | -3 | -10% | 13% | -1% | -13% | -8%
CCCCCCNC(=O)CCNC(=O)c1cccc(C)c1 | 4 | . | . | . | . | .
c1ccc2c(c1)ncc1cccn12 | -8 | 517% | 0% | 14% | -5% | 3%
CN(C)S(=O)(=O)c1ccc(C(=O)NCCN2C(=O)S/C(=C\c3cccnc3)C2=O)cc1 | 7 | -14%[57.1 µM] | 16µM* | 7% | 20%[57.1 µM] | 6%
COc1ccccc1N1CCN(Cc2ccc(O)c3ncccc23)CC1 | 20 | -9% | 4% | 18% | -14% | -2%
CCOC(=O)C1(C)Oc2ccccc2C(c2ccc(OC)cc2)=C1C(=O)OC (stereo not given) | 1 | -4% | . | 7% | 6% | 16%
O=C1/C(=C/c2ccccc2)COc2ccccc21 | 15 | . | . | . | . | .
C/C(C/C(C)=C1/SC(=S)NC1=O)=C1\SC(=S)NC1=O | -34* | -7%[57.1 µM] | 1% | -26% | ? | -11%
SMILES | LDHA block | TrxR1 substrate | PKM2 act | GLS inh | rTrxR1 inhibitor | mIDH1 inhibitor
Cc1ccc(OCCOCCN2CCN(C)CC2)c(C(C)(C)C)c1 | -32* | 0% | 5% | 4% | 11% | -12%
CCOCCCNC(=O)C1CCCC(C(=O)NCCCOCC)C1 (stereo not given) | -10 | . | . | . | . | .
Cc1ccc(S(=O)(=O)N2CCN(c3cnn(C)c(=O)c3Cl)CC2)cc1 | -11 | 7% | 20µM* | -5% | 20%[57.1 µM] | -3%
O=C1CCCC(O)=C1N=Nc1ccc(C(=O)O)cc1 | 3 | -6% | 9% | 11µM* | -6% | 17%
CC(=O)Nc1ccc(S(=O)(=O)Oc2cccc(/C=C3\SC(N)=NC3=O)c2)cc1 | -8 | 4%[57.1 µM] | -2% | 18µM* | 4%[57.1 µM] | 0%
CC(=O)Nc1ccc(S(=O)(=O)c2ccc(C)cc2)cc1 | 0 | 4% | 14µM* | -9% | 2% | -4%
O=C(O)/C=C/S(=O)(=O)c1ccc2ccccc2c1 | -4 | 7% | 1% | 1% | 11µM* | -3%
Cc1c(C)n(Cc2cccnc2)c2ncnc(NCc3ccco3)c12 | -2 | . | . | . | . | .
Cc1nc2cc(NC(=O)C(C)Oc3ccc(Cl)cc3Cl)ccc2o1 (stereo not given) | 3 | . | . | . | . | .
CCN(CC)S(=O)(=O)c1ccc(C(=O)NCCN2C(=O)S/C(=C\c3cccnc3)C2=O)cc1 | 2 | -9% | 24% | 1% | -16% | -5%
COc1ccc(-c2nc3ccc(NC(=O)COC(C)=O)cc3c(=O)n2Cc2ccccc2)cc1COc1ccc(NC(C)=O)cc1 | 12 | -1% | . | . | 35µM* | .
CCOc1ccc2[nH]c(=O)c(CN(Cc3nnnn3Cc3ccco3)C3CCCCC3)cc2c1 | 2 | 4% | 5% | -2% | ? | 1%
O=C(c1cc2cc(Cl)ccc2[nH]1)N1CCN(C(=O)c2ccco2)CC1 | -9 | 5% | . | -7% | 50µM* | 7%
O=S(=O)(c1cccs1)N1CCN(Cc2nc3ccccc3s2)CC1 | -11 | 2% | 22µM* | 10% | 17% | 3%
Cn1cnnc1Sc1cc(N2CCN(S(=O)(=O)c3ccc(Cl)c(Cl)c3)CC2)ccc1[N+](=O)[O-] | -2 | -2% | 2.8µM* | -3% | -2% | 5%
O=C(COc1cccnc1[N+](=O)[O-])c1ccc(Cl)s1 | 41 | -5% | -8% | 59% | 25µM* | 5%
COc1ccc(C(=O)N2CCN(Cc3cc(OC)c(O)c(OC)c3)CC2)cc1OC | -7 | 12% | 13% | 33% | 25µM* | 3%
O=C1CCCC2=C1C(c1cccs1)Nc1ccc3ncccc3c12 (stereo not given) | 0 | 6% | 0% | 1% | 1% | 4%
CCOC(=O)c1sc(=S)n(-c2ccc(OC)cc2)c1C | -3 | 0%[57.1 µM] | 1% | 14% | 3%[57.1 µM] | 5%
O=C(CCNc1ccc(Cc2ccncc2)cc1)c1ccc([N+](=O)[O-])cc1 | 4 | -22%[57.1 µM] | -22% | -1% | 16µM* | 13%
CC(=O)c1ccc(N2CCN(C(C(=O)O)c3c[nH]c4cc(NC(=O)C(C)C)ccc34)CC2)cc1 (stereo not given) | 5 | . | . | . | . | .
Cc1[nH]c2ccccc2c1C(=O)CN1C(=O)CC2(CCCCC2)C1=O | 7 | . | . | . | . | .
CC(C)C(NS(=O)(=O)c1ccccc1)c1cccs1 (stereo not given) | 10 | . | . | . | . | .
CCN(CC)C(NC(=O)Cc1ccccc1)C(Cl)(Cl)Cl (stereo not given) | -5 | 11% | 5% | -6% | 7.9µM* | 16%
CCOC1OC(COC(C)=O)C(OC(C)=O)C(OC(C)=O)C1NC(C)=O (stereo not given) | -9 | . | . | . | . | .
